# Assay outcomes: PubChem, several laboratories
# CYP2C19 activ – cytochrome P450 2C19 (human) activation | P33261 | recombinant CYP2C19, luciferin-H EGE luminescence; active compounds read high; 0 = fully inhibited enzyme, 1 = untreated enzyme | activation factor at 5 µM | 96,000 tested, under 10 active | AID 1025;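 active = activation factor of at least 2 at 5 µM in the primary screen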;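 note: 0 = wells with 2.5 mM tranylcypromine and 1 = vehicle-only wells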
# CYP2C9 act – CYP2C9 (human) activation; AID 1024; 1.4% of 96,000 active; P11712; activation factor at 5 µM; recombinant CYP2C9, luciferin-H conversion, luminescence; active compounds read high; factor 1 = untreated enzyme, 0 = blocked;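 active = activation factor of 2 or more for CYP2C9 at a 5 µM dose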;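 note: 0 = sulfaphenazole-blocked wells and 1 = vehicle-only wells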
# Cav3 T inh – inhibitors of human Cav3.2 T-type calcium channel; O95180; Cav3.2-expressing cells, Fluo-4 calcium fluorescence FDSS; active compounds read low; B-score at 10 µM; 4% of 100,000 active; AID 449739;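 active = single-dose well whose peak fluorescence ratio is a statistical outlier from its plate by either plate-standardised score or position-corrected B-score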
# CYP2C9 inhib – inhibitors of human CYP2C9; P11712; CYP2C9 Supersomes, luciferin-H conversion, luminescence; inhibition, % at 5 µM; 20% of 96,000 active;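 active = blocking of liver enzyme CYP2C9 beyond about 50% at 5 µM, limit read from the data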
# CYP2C19 inh – inhibitors of human CYP2C19; P33261; CYP2C19 Supersomes, luciferin-H EGE luminescence, 30 min; inhibition, % at 5 µM; 21% of 96,000 active; AID 778;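 active = CYP2C19 inhibition above a set limit at 5 µM in the primary screen, cut at about 50% in these data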;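 note: plate controls were negative control wells for no effect and 2.5 mM tranylcypromine positive control for full effect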
# An asterisk follows results filed as active; / = no result given. Most compounds without a hit are left out; they make up all but 27% or so of the library.
SMILES,CYP2C19 activ,CYP2C9 act,Cav3 T inh,CYP2C9 inhib,CYP2C19 inh
COc1ccc(-c2ccc3oc(-c4ccc(OC)cc4)c(C#CCO)c3c2)cc1,/,/,0.17,/,/
O=C(Cc1coc2ccc3ccccc3c12)Nc1nccs1,0.9,0.6,-0.74,39,11
O=C(COc1ccccc1)Nc1nn[nH]n1,1,0.9,0.43,7,-3
COc1ccc2[nH]cc(CCN=C3SCC(=O)N3C)c2c1,0.2,0.6,0.42,40,79*
CN(C)C(CNC(=O)CN1C(=O)NC2(CCc3ccccc32)C1=O)c1ccco1 (stereo not given),1.1,0.8,-0.6,18,-10
O=C(c1nnc(Cc2ccc(Cl)cc2)o1)N1CCc2ccccc2C1,/,/,-5.7*,/,/
Cc1cccc(N2CCN(C(=O)C3CCN(c4nnc(-n5cccc5)s4)CC3)CC2C)c1 (stereo not given),0.7,0.6,-2,37,34
O=C1Cc2ccccc2C(=O)N1CCc1ccccc1,0.5,1,-1.8,2,52*
CSc1nsc(SCC(=O)Nc2cccc(C(C)=O)c2)n1,0.7,0.5,-0.17,51*,32
O=C(c1ccc(F)cc1)N1CCN(c2ncccn2)CC1,0.5,1,-0.27,3,53*
COc1ccc(C(=O)C(CO)Oc2ccccc2OC)cc1OC (stereo not given),0.7,1.1,/,-10,30
FC(F)(F)Oc1ccc(Nc2nc3ccccc3o2)cc1,1,0.2,-0.14,76*,4
O=C(O)c1ccc2c(c1)C(=O)N(C(Cc1ccccc1)C(=O)O)C2=O (stereo not given),1.1,1.2,-0.021,-16,-14
COc1ccc(-c2cc(C)nc(SCC(=O)c3cccc([N+](=O)[O-])c3)n2)cc1,1.1,1,-1.3,3,-10
O=C(CSc1n[nH]c(-c2ccc(S(=O)(=O)NC3CCCCC3)cc2)n1)N1CCCC1,0.1,0.5,-0.33,51*,87*
CC(=O)c1cccc(NC(=O)C2CCN(S(=O)(=O)c3cccs3)CC2)c1,0.1,0.3,/,68*,92*
COc1ccc(CN2C(=O)CS(=O)CC2=O)cc1OC,0.9,1,-0.13,-4,8
COc1ccc(/C=N\NC(=O)C2=NNC(=O)C2C)cc1 (stereo not given),1,1.1,0.51,-10,4
CCCS(=O)(=O)c1c(S(=O)(=O)CCC)c2cnccn2c1C(=O)c1ccc(Cl)cc1,1,0.9,-0.45,6,2
O=S(=O)(c1ccccc1)c1nc(-c2ccco2)oc1N1CCCCCC1,0.3,0.4,-3,58*,66*
CCC(C)Nc1nc2c(c(=O)[nH]c(=O)n2C)n1CCC(C)C (stereo not given),/,/,2.2,/,/
COc1cc(OC)cc(-c2nc3ccccc3s2)c1,1,0.8,0.024,19,2
CN(C)C(C(=O)NC1CCCCC1)c1ccc(Cl)cc1 (stereo not given),0.4,0.7,-0.72,29,56*
O=C(CSc1nc2ccccc2[nH]1)N1CCCCC1,0.1,0.8,0.42,16,88*
CCOC(=O)c1[nH]c(COC(=O)CCCOc2ccccc2)c(C(=O)OCC)c1C,0.6,0.2,-1.2,80*,45
SMILES,CYP2C19 activ,CYP2C9 act,Cav3 T inh,CYP2C9 inhib,CYP2C19 inh
CCc1ccc(NC(=O)N(CCOC)C2CCN(C(C)=O)CC2)cc1,0.9,1.2,-0.66,-17,8
N#C/C(=C/c1ccc(N2CCCCCC2)o1)c1cccc(F)c1,0.6,0.5,-4.3*,46,39
Cc1ccc(C(=O)NC(=S)Nc2cc(-c3nc4ccccc4s3)ccc2C)cc1,0.7,0.7,/,31,25
COc1cccc(C2CC(c3ccccc3Cl)n3nc(N)nc3N2)c1 (stereo not given),0.2,0.8,0.71,17,85*
CC(C)c1ccc(NC(=O)N2CCC(c3nc4ccccc4o3)CC2)cc1,0.9,0.7,-1.5,27,13
COc1ccc(-n2ncc3c(N4CCCCC4)ncnc32)cc1,/,/,-0.031,/,/
CCc1cc2c(=O)n(CC)c(SC(C)C(=O)Nc3c(C)n(C)n(-c4ccccc4)c3=O)nc2s1 (stereo not given),0.8,0.5,2.1,46,23
CCc1nc(NCc2ccc3c(c2)OCO3)c2oc3ccccc3c2n1,0.5,0.1,-3.7*,92*,52*
C#C[C@]1(O)CC[C@H]2[C@@H]3CCC4=Cc5oncc5C[C@]4(C)[C@H]3CC[C@@]21C,/,/,-4.5*,/,/
COc1cc(Cl)cc(NC(=O)CCN2CCN(C)CC2)c1,1.1,1.1,-0.019,-13,-11
COc1cccc(S(=O)(=O)Nc2ccc(C(=O)NCc3ccco3)cc2)c1,0.4,0,-3.2,98*,61*
O=C(Cn1nnc(-c2ccccc2)n1)Nc1ccccc1N1CCOCC1,0.4,0.3,-1.2,74*,63*
CCCCOc1[nH]c2nc(-c3ccco3)n(Cc3ccco3)c(=N)c2c1C#N,0.4,0.2,/,81*,61*
COc1ccccc1NC(=O)C1=C(C)Nc2nc(CCCO)nn2C1c1ccc2c(c1)OCO2 (stereo not given),0.6,0.4,-0.33,59*,40
CCCCCC(C)n1[nH]c(=O)cc1N (stereo not given),0.9,0.8,-0.55,19,10
O=C(NCc1cccs1)c1cnc2sccn2c1=O,1,1,/,2,1
COc1ccc(CNC2=CC(=O)CC(C)(C)C2)cc1,0.9,0.9,1.1,11,12
CCOc1cc([C@H]2[C@@H]3CCCC[C@]3(O)CCN2CC(=O)NCc2ccco2)ccc1O,0.4,0.5,0.48,54*,56*
COc1ccccc1N1CCN(C(=O)c2oc3cc(C)c(C)cc3c2C)CC1,0.6,0.3,-1.3,74*,44
O=C(O)c1nc(-c2ccccc2)n(-c2ccc(Cl)cc2)n1,1,0.9,/,7,-1
CCCCN1Cc2cc(C(=O)c3cc(F)ccc3O)cnc2NC1=O,0.8,0.6,1.4,38,23
Cc1nc(C(=O)NC2CCOCC2)sc1C1(C)CC(c2cccc([N+](=O)[O-])c2)=NO1 (stereo not given),/,/,-0.093,/,/
CCOC(=O)C1=C(N)n2c(s/c(=C/c3ccco3)c2=O)=C(C(=O)OC)C1c1ccco1 (stereo not given),0.8,0.2,-0.8,78*,24
NC(=O)C1(N2CCCCC2)CCN(c2nc(-c3ccccc3)cs2)CC1,0,0.1,-0.32,88*,95*
N#CC(c1ccccn1)(c1ncc(C(F)(F)F)cc1Cl)N1CCOCC1 (stereo not given),0.9,0.8,0.78,17,10
O=C(c1ccccc1F)N1CCN(c2cccc(C(F)(F)F)c2)CC1,0.1,0.4,-0.81,63*,91*
C#CCOCCOCCOCCNc1nc(N2CCN(C(=O)[C@H](CCC(=O)O)n3cc(C(N)CC(C)C)nn3)CC2)nc(N2CCN(C(=O)[C@H](CCC(=O)O)n3cc(C(N)CC(C)C)nn3)CC2)n1 (stereo not given in full),/,/,0.54,/,/
Cc1cc2nnc(SC(C)C#N)n2c2ccccc12 (stereo not given),/,/,0.4,/,/
